Test results from PMC7862700, “An all-to-all approach to the identification of sequence-specific readers for epigenetic DNA modifications on cytosine”.

Legend:
Assay in all cases: DAPPL (digital affinity profiling via proximity ligation, sequencing); 10 mM Tris-HCl pH 7.5, 50 mM NaCl, 1 mM DTT, 4% glycerol, room temperature, 30 min; GST-TFs on glutathione beads, 16-mer random dsDNA library, 0.1% formaldehyde crosslink after washing; high values mean tight binding
Conditions in all cases: protein: recombinant; tags: N-terminal GST; dsDNA, one strand shown
ERF = biological target: T1, ERF (Homo sapiens, UniProt P50548 1-548)
T1 sequence: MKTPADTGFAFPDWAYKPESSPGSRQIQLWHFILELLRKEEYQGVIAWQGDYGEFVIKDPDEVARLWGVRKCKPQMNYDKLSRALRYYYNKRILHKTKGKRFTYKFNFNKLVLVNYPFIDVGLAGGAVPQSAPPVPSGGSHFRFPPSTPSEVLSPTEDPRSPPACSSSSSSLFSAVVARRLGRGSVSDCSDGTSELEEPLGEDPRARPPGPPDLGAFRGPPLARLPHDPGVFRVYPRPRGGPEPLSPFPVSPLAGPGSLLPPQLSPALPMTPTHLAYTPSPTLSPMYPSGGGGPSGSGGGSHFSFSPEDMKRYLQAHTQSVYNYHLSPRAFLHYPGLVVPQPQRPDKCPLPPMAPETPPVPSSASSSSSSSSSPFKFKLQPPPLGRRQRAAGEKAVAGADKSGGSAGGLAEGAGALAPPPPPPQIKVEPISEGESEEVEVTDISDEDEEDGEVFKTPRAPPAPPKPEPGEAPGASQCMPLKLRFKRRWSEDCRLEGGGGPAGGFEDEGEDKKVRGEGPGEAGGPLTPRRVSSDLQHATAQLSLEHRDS
Outline: (§1)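 Each value of binding signal is a hexamer's read frequency for a factor divided by the same hexamer's frequency in the tag-only sample. Barcoded, bead-captured GST fusions of human transcription factors made in yeast were pooled with that sample and incubated with 200 nmole of a random double-stranded 16-mer DNA library in Tris/NaCl/DTT/glycerol buffer at room temperature for 30 min. Washing, 0.1% formaldehyde crosslinking, proximity ligation, PCR and Illumina NextSeq500 sequencing followed.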

ETV3L = biological target: T2, ETV3L (Homo sapiens, UniProt Q6ZN32 1-361)
T2 sequence: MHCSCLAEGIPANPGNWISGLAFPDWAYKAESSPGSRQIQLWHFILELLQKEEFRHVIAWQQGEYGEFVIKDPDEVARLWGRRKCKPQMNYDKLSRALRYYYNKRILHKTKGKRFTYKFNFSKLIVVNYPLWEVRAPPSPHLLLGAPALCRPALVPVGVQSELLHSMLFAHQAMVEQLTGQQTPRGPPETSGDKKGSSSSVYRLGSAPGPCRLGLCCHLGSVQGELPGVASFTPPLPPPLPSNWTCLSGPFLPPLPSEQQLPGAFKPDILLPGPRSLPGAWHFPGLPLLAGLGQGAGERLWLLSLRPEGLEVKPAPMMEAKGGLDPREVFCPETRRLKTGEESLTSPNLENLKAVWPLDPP
Outline: as §1

ETS2 = biological target: T3, ETS2 (Homo sapiens, UniProt P15036 1-469)
T3 sequence: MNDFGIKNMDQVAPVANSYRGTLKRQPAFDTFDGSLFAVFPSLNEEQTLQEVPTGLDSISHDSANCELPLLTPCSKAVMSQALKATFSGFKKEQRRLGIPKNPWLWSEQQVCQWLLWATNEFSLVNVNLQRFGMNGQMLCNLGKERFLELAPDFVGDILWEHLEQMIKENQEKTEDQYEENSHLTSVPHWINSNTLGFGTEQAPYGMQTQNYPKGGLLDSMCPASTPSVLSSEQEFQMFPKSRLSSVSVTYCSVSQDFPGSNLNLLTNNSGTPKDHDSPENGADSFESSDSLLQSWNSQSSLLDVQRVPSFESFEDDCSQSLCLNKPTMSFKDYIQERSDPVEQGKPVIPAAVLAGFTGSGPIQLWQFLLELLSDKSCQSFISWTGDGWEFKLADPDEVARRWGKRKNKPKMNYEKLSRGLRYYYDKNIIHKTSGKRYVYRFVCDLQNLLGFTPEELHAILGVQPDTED
Outline: as §1

SPDEF = biological target: T4, SPDEF (Homo sapiens, UniProt O95238 1-335)
T4 sequence: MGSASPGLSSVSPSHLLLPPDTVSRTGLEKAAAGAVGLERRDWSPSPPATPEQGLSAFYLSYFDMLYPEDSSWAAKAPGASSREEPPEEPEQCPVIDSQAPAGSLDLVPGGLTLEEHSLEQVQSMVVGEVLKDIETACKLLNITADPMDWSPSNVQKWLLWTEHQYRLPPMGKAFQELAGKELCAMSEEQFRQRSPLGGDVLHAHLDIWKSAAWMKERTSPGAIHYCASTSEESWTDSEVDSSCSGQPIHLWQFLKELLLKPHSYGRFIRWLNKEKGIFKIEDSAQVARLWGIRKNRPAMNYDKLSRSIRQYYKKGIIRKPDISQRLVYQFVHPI
Outline: as §1

ETV7 = biological target: T5, ETV7 (Homo sapiens, UniProt Q9Y603 1-341)
T5 sequence: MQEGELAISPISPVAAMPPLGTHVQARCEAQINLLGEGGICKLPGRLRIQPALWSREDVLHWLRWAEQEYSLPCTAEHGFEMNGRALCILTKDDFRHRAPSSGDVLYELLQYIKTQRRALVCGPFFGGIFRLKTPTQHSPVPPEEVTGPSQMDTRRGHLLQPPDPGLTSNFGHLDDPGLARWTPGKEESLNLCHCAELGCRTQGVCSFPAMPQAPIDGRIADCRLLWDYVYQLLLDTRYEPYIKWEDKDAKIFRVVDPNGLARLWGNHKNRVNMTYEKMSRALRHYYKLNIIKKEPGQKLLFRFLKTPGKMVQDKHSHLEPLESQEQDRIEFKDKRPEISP
Outline: as §1

ELF5 = biological target: T6, ELF5 (Homo sapiens, UniProt Q9UKW6-2 1-255)
T6 sequence: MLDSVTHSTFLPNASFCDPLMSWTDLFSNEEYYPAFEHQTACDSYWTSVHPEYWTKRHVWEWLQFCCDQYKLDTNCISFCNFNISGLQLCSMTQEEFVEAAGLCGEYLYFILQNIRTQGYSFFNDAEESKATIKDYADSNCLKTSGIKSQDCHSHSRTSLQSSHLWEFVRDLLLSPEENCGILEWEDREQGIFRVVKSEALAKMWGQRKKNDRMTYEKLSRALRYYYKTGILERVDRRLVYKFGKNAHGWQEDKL
Outline: as §1

ETV3 = biological target: T7, ETV3 (Homo sapiens, UniProt P41162-2 1-143)
T7 sequence: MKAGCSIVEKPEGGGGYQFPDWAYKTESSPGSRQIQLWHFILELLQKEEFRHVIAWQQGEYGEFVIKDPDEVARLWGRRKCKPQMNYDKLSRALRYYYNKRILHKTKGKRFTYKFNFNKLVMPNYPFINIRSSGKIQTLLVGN
Outline: as §1

ETV6 = ETV6 (Homo sapiens, UniProt P41212 1-452)
Sequence of ETV6 (P41212 whole entry): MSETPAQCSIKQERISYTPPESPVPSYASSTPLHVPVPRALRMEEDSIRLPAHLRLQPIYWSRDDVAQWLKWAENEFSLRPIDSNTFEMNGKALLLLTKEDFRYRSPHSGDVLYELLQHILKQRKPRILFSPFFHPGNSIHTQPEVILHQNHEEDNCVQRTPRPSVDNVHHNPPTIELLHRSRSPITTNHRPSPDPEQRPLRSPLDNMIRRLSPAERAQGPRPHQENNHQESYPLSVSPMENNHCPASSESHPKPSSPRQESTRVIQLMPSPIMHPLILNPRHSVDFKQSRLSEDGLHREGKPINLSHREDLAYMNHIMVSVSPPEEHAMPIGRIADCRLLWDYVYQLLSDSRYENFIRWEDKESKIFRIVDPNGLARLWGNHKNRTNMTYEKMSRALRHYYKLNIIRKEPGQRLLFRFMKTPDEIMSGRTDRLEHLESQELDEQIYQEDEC
Outline: as §1

Sequence | binding signal (ERF) | binding signal (ETV3L) | binding signal (ETS2) | binding signal (SPDEF) | binding signal (ETV7) | binding signal (ELF5) | binding signal (ETV3) | binding signal (ETV6)
AAAATT | 1.48 fold enrichment (6-mer frequency, TF over GST control) | 1.49 fold enrichment (6-mer frequency, TF over GST control) | 1.4 fold enrichment (6-mer frequency, TF over GST control) | 1.26 fold enrichment (6-mer frequency, TF over GST control) | 1.5 fold enrichment (6-mer frequency, TF over GST control) | 1.29 fold enrichment (6-mer frequency, TF over GST control) | 1.31 fold enrichment (6-mer frequency, TF over GST control) | 1.33 fold enrichment (6-mer frequency, TF over GST control)
ATGGGT | 1.36 fold enrichment (6-mer frequency, TF over GST control) | 1.27 fold enrichment (6-mer frequency, TF over GST control) | 1.37 fold enrichment (6-mer frequency, TF over GST control) | 1.42 fold enrichment (6-mer frequency, TF over GST control) | 1.41 fold enrichment (6-mer frequency, TF over GST control) | 1.34 fold enrichment (6-mer frequency, TF over GST control) | 1.3 fold enrichment (6-mer frequency, TF over GST control) | 1.33 fold enrichment (6-mer frequency, TF over GST control)
ACTGGC | 1.18 fold enrichment (6-mer frequency, TF over GST control) | 1.18 fold enrichment (6-mer frequency, TF over GST control) | 1.11 fold enrichment (6-mer frequency, TF over GST control) | 1.04 fold enrichment (6-mer frequency, TF over GST control) | 1.21 fold enrichment (6-mer frequency, TF over GST control) | 1.04 fold enrichment (6-mer frequency, TF over GST control) | 1.07 fold enrichment (6-mer frequency, TF over GST control) | 1.15 fold enrichment (6-mer frequency, TF over GST control)
TGCGAA | 1.07 fold enrichment (6-mer frequency, TF over GST control) | 1.1 fold enrichment (6-mer frequency, TF over GST control) | 1.1 fold enrichment (6-mer frequency, TF over GST control) | 1.2 fold enrichment (6-mer frequency, TF over GST control) | 1.18 fold enrichment (6-mer frequency, TF over GST control) | 1.13 fold enrichment (6-mer frequency, TF over GST control) | 1.16 fold enrichment (6-mer frequency, TF over GST control) | 1.09 fold enrichment (6-mer frequency, TF over GST control)
CACTGC | 1.38 fold enrichment (6-mer frequency, TF over GST control) | 1.59 fold enrichment (6-mer frequency, TF over GST control) | 1.4 fold enrichment (6-mer frequency, TF over GST control) | 1.42 fold enrichment (6-mer frequency, TF over GST control) | 1.42 fold enrichment (6-mer frequency, TF over GST control) | 1.23 fold enrichment (6-mer frequency, TF over GST control) | 1.26 fold enrichment (6-mer frequency, TF over GST control) | 1.41 fold enrichment (6-mer frequency, TF over GST control)
GCTATG | 1.26 fold enrichment (6-mer frequency, TF over GST control) | 1.16 fold enrichment (6-mer frequency, TF over GST control) | 1.26 fold enrichment (6-mer frequency, TF over GST control) | 1.23 fold enrichment (6-mer frequency, TF over GST control) | 1.3 fold enrichment (6-mer frequency, TF over GST control) | 1.14 fold enrichment (6-mer frequency, TF over GST control) | 1.23 fold enrichment (6-mer frequency, TF over GST control) | 1.1 fold enrichment (6-mer frequency, TF over GST control)
GGTATA | 1.18 fold enrichment (6-mer frequency, TF over GST control) | 1.12 fold enrichment (6-mer frequency, TF over GST control) | 1.08 fold enrichment (6-mer frequency, TF over GST control) | 1.12 fold enrichment (6-mer frequency, TF over GST control) | 1.13 fold enrichment (6-mer frequency, TF over GST control) | 1.09 fold enrichment (6-mer frequency, TF over GST control) | 1.11 fold enrichment (6-mer frequency, TF over GST control) | 1.03 fold enrichment (6-mer frequency, TF over GST control)
CGTTAT | 1.17 fold enrichment (6-mer frequency, TF over GST control) | 1.2 fold enrichment (6-mer frequency, TF over GST control) | 1.15 fold enrichment (6-mer frequency, TF over GST control) | 1.08 fold enrichment (6-mer frequency, TF over GST control) | 1.21 fold enrichment (6-mer frequency, TF over GST control) | 1.05 fold enrichment (6-mer frequency, TF over GST control) | 1.18 fold enrichment (6-mer frequency, TF over GST control) | 1.09 fold enrichment (6-mer frequency, TF over GST control)
GGGCTT | 1.19 fold enrichment (6-mer frequency, TF over GST control) | 1.2 fold enrichment (6-mer frequency, TF over GST control) | 1.22 fold enrichment (6-mer frequency, TF over GST control) | 1.11 fold enrichment (6-mer frequency, TF over GST control) | 1.28 fold enrichment (6-mer frequency, TF over GST control) | 1.16 fold enrichment (6-mer frequency, TF over GST control) | 1.19 fold enrichment (6-mer frequency, TF over GST control) | 1.2 fold enrichment (6-mer frequency, TF over GST control)
